Source: PubChem BioAssay (NCI)
This is part of a sample that, as a whole, favours compounds with a hit. Of some 83,000 tested, about 20% had one in any assay.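 Assay: single dose, 48 h. Readout: percent growth (0 = no net growth; negative = cell death). Active: <10.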 Calls of active or inactive are those of the source.

Key:
Assay in all cases: NCI-60 one-dose screen, 48 h (100 = growth as untreated, 0 = no growth, -100 = all killed)
Settings in all cases: 10 µM unless noted
HCT-15 colon = tested on: HCT-15 colon
HT29 colon = tested on: HT29 colon
SNB-75 CNS = tested on: SNB-75 CNS
SNB-19 CNS = tested on: SNB-19 CNS
U251 CNS = tested on: U251 CNS
PC-3 prostate = tested on: PC-3 prostate
UACC-62 melanoma = tested on: UACC-62 melanoma
LOX IMVI melanoma = tested on: LOX IMVI melanoma
SK-MEL-28 melanoma = tested on: SK-MEL-28 melanoma
SK-MEL-5 melanoma = tested on: SK-MEL-5 melanoma

Measured: growth

CCOC(=O)c1csc(NC(=O)COc2ccc(/C=C3\Oc4ccccc4C3=O)cc2)n1
inactive: HCT-15 colon 113% | HT29 colon 106% | SNB-75 CNS 81.3% | SNB-19 CNS 87.9% | U251 CNS 91.1% | PC-3 prostate 96.2% | UACC-62 melanoma 79.6% | LOX IMVI melanoma 78.3% | SK-MEL-28 melanoma 112%

O=C1Nc2ccc(C(=O)O)cc2/C1=N/c1nnc(Sc2ccccc2)s1
inactive: HCT-15 colon 104% | HT29 colon 115% | SNB-75 CNS 94.2% | SNB-19 CNS 102% | U251 CNS 98% | PC-3 prostate 104% | UACC-62 melanoma 99% | LOX IMVI melanoma 96.3% | SK-MEL-28 melanoma 112%

Cc1cc(N2CCN(CCNc3ccnc4cc(Cl)ccc34)CC2)nc(N2CCOCC2)n1
inactive: HCT-15 colon 27.4% | HT29 colon 20.7% | SNB-75 CNS 88.3% | SNB-19 CNS 89.9% | U251 CNS 64.5% | PC-3 prostate 65.1% | UACC-62 melanoma 60.2% | LOX IMVI melanoma 13.7% | SK-MEL-28 melanoma 77.5%

CCOc1ccc(NC(=O)CSc2oc(-c3ccccc3)nc2S(=O)(=O)c2ccc(C)cc2)cc1
inactive: HCT-15 colon 63.8% | HT29 colon 50.9% | SNB-75 CNS 45.3% | SNB-19 CNS 70.7% | U251 CNS 41.2% | PC-3 prostate 62.3% | UACC-62 melanoma 66.2% | LOX IMVI melanoma 54.1% | SK-MEL-28 melanoma 79.3%

O=C(O)c1ccc(-n2cc(/C=N/Nc3ccccc3)c(-c3ccc(F)cc3F)n2)cc1
active: UACC-62 melanoma -14.3%
inactive: HCT-15 colon 51.4% | HT29 colon 90.5% | SNB-75 CNS 78.2% | SNB-19 CNS 84.3% | U251 CNS 85.9% | PC-3 prostate 51.9% | LOX IMVI melanoma 18.5% | SK-MEL-28 melanoma 74.1%

Cc1c[n+](Cc2ccc3ccccc3c2)cn1Cc1ccc2ccccc2c1
active: HT29 colon -35.5% | SNB-75 CNS -0.361% | U251 CNS 8.55% | SK-MEL-5 melanoma -71.2% | SK-MEL-28 melanoma 4.48%
inactive: HCT-15 colon 95.1% | SNB-19 CNS 17.7% | PC-3 prostate 10.3% | LOX IMVI melanoma 19.5%

Oc1c(Br)cc(Br)c2ccc(Cn3cc(-c4ccccc4C(F)(F)F)nn3)nc12
inactive: HCT-15 colon 62.7% | HT29 colon 107% | SNB-75 CNS 80.8% | SNB-19 CNS 94.3% | U251 CNS 106% | PC-3 prostate 104% | UACC-62 melanoma 95.5% | LOX IMVI melanoma 77.2% | SK-MEL-28 melanoma 96.9%

CCOC(=O)c1c(NC(=O)c2ccc(Cl)cc2)sc2c(CN(C)C)c(O)ccc12
inactive: HT29 colon 23% | SNB-75 CNS 79.2% | SNB-19 CNS 79.5% | U251 CNS 54.4% | PC-3 prostate 72.9% | UACC-62 melanoma 103% | LOX IMVI melanoma 60.6% | SK-MEL-28 melanoma 73.8%
active: HCT-15 colon -1.49%

Cc1cc(S(=O)(=O)/N=C(\N)n2nc(C)c(C)c2C)c(SCc2ccccc2)cc1Cl
inactive: HCT-15 colon 56.6% | HT29 colon 63.7% | SNB-75 CNS 79.4% | SNB-19 CNS 89.9% | U251 CNS 60.8% | PC-3 prostate 40.2% | UACC-62 melanoma 71.1% | LOX IMVI melanoma 66.9% | SK-MEL-28 melanoma 91.4%

COc1ccc(\C=N/N=C(N)/C(N)=N\N=C/c2ccc(OC)cc2)cc1
inactive: HCT-15 colon 104% | HT29 colon 102% | SNB-75 CNS 86.8% | SNB-19 CNS 112% | U251 CNS 107% | PC-3 prostate 101% | SK-MEL-5 melanoma 105% | LOX IMVI melanoma 99.1% | SK-MEL-28 melanoma 125%

N=C(N)c1ccc(-c2ccc(-c3ccccc3)o2)cc1
inactive: SNB-75 CNS 19.8%
active: HCT-15 colon -62.1% | HT29 colon -76.5% | SNB-19 CNS -16.9% | U251 CNS -77.7% | PC-3 prostate -23.3% | SK-MEL-5 melanoma -80.6% | LOX IMVI melanoma -89.8% | SK-MEL-28 melanoma -61.1%

CC1CCN(S(=O)(=O)c2ccc(S(=O)(=O)N3CCCC(c4nc5c(nnn5Cc5cccc(Cl)c5)c(=O)[nH]4)C3)cc2)CC1 (centres undefined)
inactive: HCT-15 colon 36.1% | HT29 colon 17.1% | SNB-75 CNS 21.6% | SNB-19 CNS 67.6% | U251 CNS 45.1% | PC-3 prostate 47% | UACC-62 melanoma 40.2% | LOX IMVI melanoma 42.4% | SK-MEL-28 melanoma 62%

CSc1nc2ccccc2cc1/C=[N+](\[O-])c1ccccc1
inactive: HCT-15 colon 18.7% | HT29 colon 80.2% | SNB-75 CNS 67.3% | SNB-19 CNS 72.9% | U251 CNS 46.2% | PC-3 prostate 40.9% | UACC-62 melanoma 51.5% | LOX IMVI melanoma 38.1%

COc1ccccc1N1CCCCC1
inactive: HCT-15 colon 102% | HT29 colon 101% | SNB-75 CNS 99.4% | SNB-19 CNS 95.2% | U251 CNS 108% | PC-3 prostate 98.8% | UACC-62 melanoma 96.3% | LOX IMVI melanoma 100% | SK-MEL-28 melanoma 102%

c1ccc2cc(C[n+]3ccn(CCCCCCCCCCn4cc[n+](Cc5ccc6ccccc6c5)c4)c3)ccc2c1
inactive: HCT-15 colon 50.5% | SNB-19 CNS 22.8% | U251 CNS 11.7% | UACC-62 melanoma 16.9% | SK-MEL-28 melanoma 20.6%
active: HT29 colon -32.5% | SNB-75 CNS -1.15% | PC-3 prostate 7.04% | LOX IMVI melanoma -53.9%

Cc1cccc(/C=C2\CN(C(=O)OC(C)(C)C)C/C(=C\c3cccc(C)c3)C2=O)c1
inactive: HCT-15 colon 76.2% | HT29 colon 46.5% | SNB-75 CNS 74.7% | SNB-19 CNS 95.9% | U251 CNS 63.6% | PC-3 prostate 89% | UACC-62 melanoma 81.3% | LOX IMVI melanoma 47.1% | SK-MEL-28 melanoma 104%

CN(C)CCNC(=O)c1ccc(-c2nc3ccc4[nH]ncc4c3c3c2C2CCC3C2)cc1 (centres undefined)
inactive: HCT-15 colon 41.8% | HT29 colon 34.4% | SNB-19 CNS 60.9% | U251 CNS 44.8% | PC-3 prostate 19.9% | UACC-62 melanoma 31.3% | LOX IMVI melanoma 26.2%
active: SNB-75 CNS -12.4%

CCC(C)N(CCNc1cc(OC)cc2cccnc12)CC(C)C (centres undefined)
inactive: HCT-15 colon 71.7% | HT29 colon 73.7% | SNB-75 CNS 109% | SNB-19 CNS 94.3% | U251 CNS 99.4% | PC-3 prostate 83.5% | UACC-62 melanoma 88.9% | LOX IMVI melanoma 76.9% | SK-MEL-28 melanoma 109%

CCn1cc(C(=O)O)c(=O)c2cc(F)c(N3CCN(CC(=O)Nc4ccc(S(=O)(=O)Nc5nccc(C)n5)cc4)C(C)C3)c(F)c21 (centres undefined)
active: SK-MEL-5 melanoma -93.3%
inactive: HCT-15 colon 100% | HT29 colon 117% | SNB-75 CNS 95.7% | SNB-19 CNS 98.7% | U251 CNS 110% | PC-3 prostate 98% | LOX IMVI melanoma 95.6% | SK-MEL-28 melanoma 107%

CCOC(=O)c1cc2c(n1C)-c1nc(NC(C)=O)sc1CCC2
inactive: HCT-15 colon 88.3% | HT29 colon 88% | SNB-75 CNS 71.4% | SNB-19 CNS 83.6% | U251 CNS 78.2% | PC-3 prostate 51% | UACC-62 melanoma 69.5% | LOX IMVI melanoma 79.6% | SK-MEL-28 melanoma 107%

Cc1[nH]c(C(=O)Nc2ccccc2OC2CCNCC2)c(Cl)c1Cl
inactive: HCT-15 colon 20.2% | SNB-19 CNS 33.4% | PC-3 prostate 43.1% | SK-MEL-28 melanoma 18.9%
active: HT29 colon -7.94% | SNB-75 CNS -28.9% | U251 CNS -4.3% | UACC-62 melanoma -79.9% | LOX IMVI melanoma -88.3%

CC1CCN(CCOc2ccc(CNc3ccc4nc(CCC5CCCCC5)[nH]c4c3)cc2)CC1
active: HCT-15 colon -22.5% | U251 CNS -11.2% | SK-MEL-5 melanoma -99% | LOX IMVI melanoma -85.7% | SK-MEL-28 melanoma -80.2%
inactive: HT29 colon 10% | SNB-75 CNS 59.7% | SNB-19 CNS 62.3% | PC-3 prostate 40.3%

c1csc(-c2ccc(CNc3c4ccccc4nc4ccccc34)cc2)c1
active: HCT-15 colon -66.2% | HT29 colon -46.8% | U251 CNS -72.7% | SK-MEL-5 melanoma -90.7% | LOX IMVI melanoma -90.7% | SK-MEL-28 melanoma -86%
inactive: SNB-75 CNS 36.1% | SNB-19 CNS 46.2% | PC-3 prostate 24%

CN(C)CCNC(=O)c1cc2c3cc(Cl)ccc3[nH]c2c2ncccc12
active: HT29 colon 0.808% | UACC-62 melanoma -86.5% | LOX IMVI melanoma -77.5% | SK-MEL-28 melanoma -59.3%
inactive: HCT-15 colon 14.2% | SNB-75 CNS 44.7% | SNB-19 CNS 40% | U251 CNS 11.5% | PC-3 prostate 22.4%

Nc1ncnc2c1C(c1ccc(Br)cc1)c1sc3c(F)cccc3c1O2 (centres undefined)
inactive: HCT-15 colon 97.1% | HT29 colon 100% | SNB-75 CNS 83.7% | SNB-19 CNS 110% | U251 CNS 98% | PC-3 prostate 87.4% | SK-MEL-5 melanoma 96.2% | LOX IMVI melanoma 82.9% | SK-MEL-28 melanoma 119%

O=C(Nc1nc2ccc(C(=O)N3CCN(/C=C/c4ccccc4)CC3)cc2s1)c1ccc(NCCc2ccccc2)c([N+](=O)[O-])c1
inactive: HCT-15 colon 22.4% | SNB-75 CNS 79% | SNB-19 CNS 70.2% | U251 CNS 42.3% | PC-3 prostate 45% | UACC-62 melanoma 58.3% | LOX IMVI melanoma 47.4% | SK-MEL-28 melanoma 76%
active: HT29 colon 5.52%

CCn1cc(C(=O)NNC(=S)Nc2ccc(C)cc2)c(=O)c2ccc(C)nc21
inactive: HCT-15 colon 103% | HT29 colon 97.5% | SNB-75 CNS 97.3% | SNB-19 CNS 102% | U251 CNS 93.9% | PC-3 prostate 90.2% | UACC-62 melanoma 91.3% | LOX IMVI melanoma 95.1% | SK-MEL-28 melanoma 105%

O=S(=O)(NCCNc1nccc(-c2c(-c3ccc(F)c(O)c3)nc3occn23)n1)c1ccc(Cl)cc1
inactive: HCT-15 colon 98.9% | HT29 colon 92.3% | SNB-75 CNS 85.2% | SNB-19 CNS 101% | U251 CNS 93.9% | PC-3 prostate 79.8% | UACC-62 melanoma 23.9% | LOX IMVI melanoma 45.5% | SK-MEL-28 melanoma 40.1%

CCn1c(SCC(=O)N/N=C(\C)c2ccc(Cl)cc2)nc2c1c(=O)n(C)c(=O)n2C
inactive: HCT-15 colon 104% | HT29 colon 103% | SNB-75 CNS 79.6% | SNB-19 CNS 99.2% | U251 CNS 104% | PC-3 prostate 97.5% | UACC-62 melanoma 95.2% | LOX IMVI melanoma 94.6% | SK-MEL-28 melanoma 111%
